Measured values from the OligoGym collection.

These sequences were tested against RASSF3 (assay: pooled miR-30 sensor sort-seq; sequence = guide strand). Conditions: shRNA.
Also: reference of the scale not given here.

Sequence	sensor-assay potency score (higher = more potent)
TTTGCTGAGGTAACTGTGGGTT	0.0248
TAAGTTGTATTTATGAACTTTC	-0.5
TTTGATCTCCTCTTTGCTGAGG	-0.279
TGTATTTATGAACTTTCTCTTT	-0.702
TTTCTCTTTGATCTCCTCTTTG	-0.943
TTGTCTGTGACTGCTAAGTTGT	-0.937
TTTATGAACTTTCTCTTTGATC	-0.905
TTCATCTTCTTCCTTGTCCAAG	-0.91
TCTCTTTCTCAACATCTTGTTG	-1.22
TCTTTGATCTCCTCTTTGCTGA	-0.385
TTCAAGGTCATCTTCAACTTGT	0.533
TATTTATGAACTTTCTCTTTGA	-0.498

The sequences below were run against RASSF5 in the same assay as above. Conditions: shRNA.

Sequence	sensor-assay potency score (higher = more potent)
TTCTGGAAGAGCACTTGTCCGT	-0.498
TTAAGTGTGAACAACAGGCACC	-0.19
TTATATATAGCTATATGCCTTT	-0.531
TTCTCCTTTAGCACAAAGCTGA	-0.406
TTAAAAAGTGCAAACTTCTGGG	0.479
TAGCTGTCGATCTTCTGCTTGA	-0.141
TTTACAGTTAGTGCAGCGCAGC	-1.3
TTGTCCGTCCTTGTGTATCCGC	-0.676
TCGCGTGTTGTAGCTGTCGATC	-1.47
TTCTCTCGCGTGTTGTAGCTGT	0.0292
TTGTCCACAACCATGAACTTCT	0.0348
TGAAGCTACACGAACAAGCTTG	0.101

These sequences were tested against RASSF8 in the same assay as above. Conditions: shRNA.

Sequence	sensor-assay potency score (higher = more potent)
TATTTCATTAGATTCCAGCTGT	1.11
TAAGGCTATGACAACCTCCTGG	0.0646
TATTTCTTGAAGTTGATCCTTC	0.825
TTGATCTTTTGCTCTAGACGGA	-0.232
TTCTATTTCATTAGATTCCAGC	-0.148
TTAGCTTCTTCAACTCATCTGC	0.759
TTGATTGATTTGTCAATCTGAG	-0.187
TTGAAGTTGATCCTTCAGCTGT	-0.249
TACATCGTTTCTTTTGATCTTT	-0.624
TTCTCTATAAGGGTGTACCTTC	-0.973
TTAATTTGTTTTCACATTCTGT	-0.415
TTTGCAGTTATTCAGCACCTTT	-1.3

These sequences were tested against RBFOX1 in the same assay as above. Conditions: shRNA.

Sequence	sensor-assay potency score (higher = more potent)
TTATTCATTATCTAGCATCTGT	0.299
TTGTCTGAGGTCCGGATCCCGG	-1.44
TATTTGTCATTACACGTGCTGT	-1.1
AAACATTTGTCTGAGGTCCGGA	0.142
